Data from PubChem BioAssay (NCI).
Several values for one entry are separate records, joined by “and”; a condition that tells them apart may be missing. Equal values may be shown once. The panel holds about 83,000 compounds, 20% with a hit somewhere; the sample as a whole holds those more often.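 Percent growth is the endpoint: 0 to 100 indicates growth inhibition (40 means 60% inhibition), 0 means no net growth, and negative values indicate cell death.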 Activity calls are given as the source filed them. How the source made its calls: active means growth percent below 10; inactive means the rest.

Columns and labels:
Experiment in all cases: NCI-60 one-dose screen, 48 h (100 = growth as untreated, 0 = no growth, -100 = all killed)
Conditions in all cases: 10 µM unless noted
[1] = system: SK-MEL-2 melanoma
[2] = system: EKVX NSCLC
[3] = system: SN12C renal
[4] = system: UO-31 renal
[5] = system: TK-10 renal
[6] = system: ACHN renal
[7] = system: CAKI-1 renal
[8] = system: A498 renal
[9] = system: CCRF-CEM leukemia
[10] = system: MOLT-4 leukemia
[11] = system: SR leukemia
[12] = system: RPMI-8226 leukemia
[13] = system: OVCAR-8 ovarian
[14] = system: OVCAR-5 ovarian
[15] = system: OVCAR-4 ovarian
[16] = system: SK-OV-3 ovarian
[17] = system: IGROV1 ovarian
[18] = system: OVCAR-3 ovarian
[19] = system: HS 578T breast
[20] = system: NCI/ADR-RES ovarian

Measured: growth

CCc1ccccc1-n1[nH]c(C)c(C=N)c1=O
inactive: [1] 106% | [2] 104% | [3] 106% | [4] 90% | [5] 103% | [6] 105% | [7] 97.3% | [8] 112% | [9] 102% | [10] 117% | [11] 94.8% | [12] 107% | [13] 118% | [14] 110% | [15] 114% | [16] 119% | [17] 112% | [18] 124% | [19] 99.2% | [20] 106%

CCCCC/C(C)=N\NC(N)=S
inactive: [1] 103% | [2] 55.4% | [3] 84.4% | [4] 61.8% | [5] 100% | [6] 92.6% | [7] 95.2% | [8] 84.7% | [9] 41.1% | [10] 57.2% | [11] 86.9% | [12] 70.9% | [13] 65.3% | [14] 103% | [15] 67.8% | [16] 98.9% | [17] 89.7% | [18] 43.4% | [19] 87.6% | [20] 48.8%

O=C(/C=C/C=C/c1ccc2c(c1)OCO2)N1CCCCC1
105% (inactive) and 6.71% (active): [17]
inactive: [1] 128% and 57.5% | [2] 78.9% and 95.9% | [3] 97.9% and 100% | [4] 88.8% and 74.4% | [5] 157% and 175% | [6] 106% | [7] 92.6% and 106% | [8] 92.7% and 83.6% | [9] 109% and 107% | [10] 98.3% and 84% | [11] 92.4% and 86% | [12] 102% and 124% | [13] 101% and 97.4% | [14] 96.4% | [15] 103% and 96.8% | [18] 121% and 104% | [19] 104% and 94.8% | [20] 98% and 106%

S=c1nn[nH]n1C1CCCCC1
inactive: [1] 129% | [2] 106% | [3] 105% | [4] 100% | [5] 118% | [6] 109% | [7] 108% | [8] 87.5% | [9] 93.9% | [10] 115% | [11] 101% | [12] 109% | [13] 95.4% | [14] 117% | [15] 109% | [16] 137% | [17] 104% | [18] 104% | [19] 95.7% | [20] 112%

O=C(O)Cc1cc(=O)[nH]n(-c2ccccc2)c1=O
inactive: [1] 116% | [2] 96% | [3] 97.9% | [4] 101% | [5] 102% | [6] 105% | [7] 83.5% | [8] 97.6% | [9] 112% | [10] 88.3% | [11] 88.9% | [12] 117% | [13] 90% | [14] 100% | [15] 103% | [17] 115% | [18] 110% | [19] 117% | [20] 115%

Cc1nc2c(=O)[nH]c(=S)[nH]c2[nH]c1=O
inactive: [1] 102% and 114% | [2] 102% and 109% | [3] 102% and 97.1% | [4] 93.8% and 87.3% | [5] 106% and 119% | [6] 103% and 97.6% | [7] 94.4% and 93.9% | [8] 97.5% and 97.3% | [9] 101% and 104% | [10] 100% and 103% | [11] 112% | [12] 104% and 105% | [13] 103% | [14] 109% and 102% | [15] 113% | [17] 107% and 113% | [18] 118% and 111% | [19] 102% | [20] 106% and 103%

CCOC(=O)CN1CCC(C(=O)OCC)CC1
inactive: [1] 111% | [2] 127% | [3] 99.7% | [4] 94.9% | [5] 106% | [6] 111% | [7] 116% | [8] 91.5% | [9] 89.5% | [10] 106% | [11] 124% | [12] 95.8% | [13] 106% | [14] 104% | [15] 108% | [16] 99.1% | [17] 122% | [18] 117% | [19] 106% | [20] 110%

CC(C)(C)OC(=O)NCCc1ccc(N)cc1
inactive: [1] 86.1% | [2] 101% | [3] 91.8% | [4] 72% | [5] 92.7% | [6] 105% | [7] 98.2% | [8] 92.5% | [9] 85.5% | [10] 92.8% | [11] 99.5% | [12] 91.4% | [13] 104% | [14] 111% | [15] 98.8% | [16] 101% | [18] 106% | [19] 96% | [20] 99.2%

COc1ccc(CCO)cc1
inactive: [1] 91.7% | [2] 107% | [3] 100% | [4] 96.9% | [5] 96.3% | [6] 103% | [7] 102% | [8] 97.2% | [10] 60.7% | [11] 75.6% | [12] 110% | [13] 101% | [14] 103% | [15] 111% | [16] 109% | [17] 99.6% | [18] 111% | [19] 98.2% | [20] 108%

CC1(C)OC(=O)C(=Cc2ccc(C#N)cc2)C(=O)O1
inactive: [1] 93.7% | [2] 102% | [3] 104% and 112% | [4] 94.3% and 87.1% | [5] 98.3% and 101% | [6] 108% and 98.1% | [7] 102% and 99.3% | [9] 102% and 97.1% | [10] 103% and 80.1% | [11] 93.5% and 89% | [12] 101% and 103% | [13] 94.5% and 97.8% | [14] 107% and 113% | [15] 115% and 98.3% | [16] 104% and 106% | [17] 107% and 105% | [18] 111% and 105% | [19] 99.3% and 104% | [20] 106% and 110%

COC(=O)c1nc(N)nc(C(=O)OC)c1C(=O)c1cccc2ccccc12
inactive: [1] 106% | [2] 103% | [3] 99.5% | [4] 89.7% | [5] 97.5% | [6] 106% | [7] 96.3% | [9] 101% | [10] 112% | [11] 105% | [12] 109% | [13] 117% | [14] 103% | [15] 108% | [16] 121% | [17] 117% | [18] 132% | [19] 108% | [20] 103%

CSc1nc(N)c(N)c(N)n1
inactive: [1] 104% | [2] 105% | [3] 99.4% | [4] 93% | [5] 111% | [6] 110% | [7] 97.8% | [8] 94.5% | [10] 83% | [11] 90.8% | [12] 102% | [13] 103% | [14] 120% | [15] 103% | [16] 81.3% | [17] 108% | [18] 113% | [19] 111% | [20] 110%
